# Where “and” joins values, the source holds several entries; their conditions need not be identical. Identical values can stand only once. In all, about 370,000 compounds went through this assay and about 3,100 (0.84%) were called active. Rule as the data show it: active = inhibition above about 9.5%; inactive = the rest. Many of the other results were omitted from the sample, so actives are more common in it than they were.
# Target: 1-phosphatidylinositol 4,5-bisphosphate phosphodiesterase gamma-1 (Homo sapiens) (UniProt P19174)
# Assay: blockers of human PLCG1 activity – biochemical, fluorescence, purified enzyme, primary screen (AID 720700)
# Conditions: purified PLC-gamma1, fluorogenic substrate, at 12.2 µM, hits give high values
# 1-phosphatidylinositol 4,5-bisphosphate phosphodiesterase gamma-1 (Homo sapiens), sequence (P19174 whole entry, looked up): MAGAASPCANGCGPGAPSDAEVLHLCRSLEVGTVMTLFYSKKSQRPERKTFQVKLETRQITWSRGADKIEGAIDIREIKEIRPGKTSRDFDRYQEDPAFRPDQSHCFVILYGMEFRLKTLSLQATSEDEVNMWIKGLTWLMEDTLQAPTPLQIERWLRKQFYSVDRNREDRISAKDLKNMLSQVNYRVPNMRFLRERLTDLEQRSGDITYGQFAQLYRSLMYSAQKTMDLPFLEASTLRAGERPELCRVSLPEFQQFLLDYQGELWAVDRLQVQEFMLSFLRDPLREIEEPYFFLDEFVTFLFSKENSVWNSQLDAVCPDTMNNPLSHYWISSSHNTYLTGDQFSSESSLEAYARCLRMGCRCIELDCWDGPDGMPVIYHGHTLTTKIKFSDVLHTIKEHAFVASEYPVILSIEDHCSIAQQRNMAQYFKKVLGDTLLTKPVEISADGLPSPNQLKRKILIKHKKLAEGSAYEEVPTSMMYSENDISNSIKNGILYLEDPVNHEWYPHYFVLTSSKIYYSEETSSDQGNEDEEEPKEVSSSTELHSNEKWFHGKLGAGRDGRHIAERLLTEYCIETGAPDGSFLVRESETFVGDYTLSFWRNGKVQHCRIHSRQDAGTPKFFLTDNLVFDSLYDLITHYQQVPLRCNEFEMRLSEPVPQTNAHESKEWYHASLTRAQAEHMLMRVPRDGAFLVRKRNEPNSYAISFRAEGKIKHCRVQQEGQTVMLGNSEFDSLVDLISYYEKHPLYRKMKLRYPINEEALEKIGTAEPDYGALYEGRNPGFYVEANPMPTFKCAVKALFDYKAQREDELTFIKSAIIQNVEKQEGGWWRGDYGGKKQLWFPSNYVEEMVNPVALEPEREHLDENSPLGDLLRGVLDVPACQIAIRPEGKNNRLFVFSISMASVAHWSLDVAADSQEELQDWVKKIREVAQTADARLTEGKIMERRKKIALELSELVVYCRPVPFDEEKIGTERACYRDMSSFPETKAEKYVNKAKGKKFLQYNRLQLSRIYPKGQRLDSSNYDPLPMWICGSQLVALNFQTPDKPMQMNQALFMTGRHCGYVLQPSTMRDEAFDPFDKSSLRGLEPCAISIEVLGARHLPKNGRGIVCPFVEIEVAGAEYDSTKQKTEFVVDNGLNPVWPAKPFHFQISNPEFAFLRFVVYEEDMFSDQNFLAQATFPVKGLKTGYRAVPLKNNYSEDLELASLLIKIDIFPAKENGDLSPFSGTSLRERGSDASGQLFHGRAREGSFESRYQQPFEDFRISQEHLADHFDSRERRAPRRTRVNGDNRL
row,SMILES,inhibition
1,CCOC(=O)C(O)(c1ccc(N)c(OC)c1)C(F)(F)F (stereo not given),0.45% (inactive)
2,Oc1ccc2c3c1OC1[C@H](O)CC[C@@]4(O)[C@@H](C2)N(CC2CC2)CC[C@]314 (stereo not given in full),-3.08% (inactive) and -2.01% (inactive)
3,Cc1cc(-c2ccc(N)c(C)c2)ccc1N,2.25% (inactive)
4,CC(=O)N1CN2CN(C(C)=O)CC(C(=O)c3ccc(Br)cc3)(C2)C1,11.9% (active)
5,O=C(NC1CCCCC1)N1Cc2cc(N3CCCCC3)ccc2-n2nncc2C1,-5.89% (inactive)
6,COC(=O)C1=C(c2ccc(-c3ccccc3)c(F)c2)C[C@@H]2CC[C@H]1N2C(=O)NCc1ccc(F)cc1,11.8% (active)
7,COC(=O)C1=C(c2cccc(OCc3ccccc3)c2)C[C@@H]2CC[C@H]1N2C(=O)NCc1ccc(Br)cc1,0.93% (inactive)
8,CN(C)CCN(CC1CCCN(Cc2ccccc2F)C1)C(=O)Cc1ccc(F)c(F)c1 (stereo not given),1.2% (inactive)
9,CCN(CC)P(=O)(Oc1cccc(C)c1)N(CC)CC,7.26% (inactive)
10,COC(=O)C1=C(c2ccc(F)cc2OCc2ccccc2)C[C@@H]2CC[C@H]1N2C(=O)NCc1ccc(Cl)cc1,4.35% (inactive)
